Sampled rows, rich in hits. Any-hit rate of the full collection: about 18%.
Gal4-VP16 FLuc: inhibits Gal4-VP16 luciferase reporter, ROR gamma counter-screen; Drosophila S2 Gal4-VP16 UAS-luciferase, luminescence, 20 h; Potency, µM (doses to about 53.6 µM), usual class: inhibitors; 3.5% of 310,000 active; AID 2546;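 note: Gal4-VP16 expression switched on by copper sulfate through the metallothionein promoter; nearly all actives have a fitted effect of over 50% in size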
LDHA inh: blocks human lactate dehydrogenase A; purified LDHA, NADH/diaphorase-resazurin fluorescence; stronger effect = lower value; activity change, % (values are at about 110 or 230 µM); 0.15% of 480,000 active; P00338; AID 1347041; in the data active = activity change below about -30%; inconclusive = mostly about -25% to -30%
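Human LDH5 at 2 nM final in Tris HCl pH 7.4 with 0.06 mM NADH and 0.2 mM pyruvate, reacted 5 minutes at room temperature. Remaining NADH coupled via diaphorase/resazurin; resorufin fluorescence read at 0 and 20 minutes, normalized to enzyme-free and DMSO wells.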
TDP1 cell noCPT: qHTS for Inhibitors of human tyrosyl-DNA phosphodiesterase 1 (TDP1): qHTS in cells in absence of CPT | AID 686978, 2013 | 15% of 420,000 active | DT40 Tdp1-/- hTDP1 cells, no CPT, ATP luminescence, 48 h | Potency, µM (series often up to 46.2 µM), hits mostly inhibitors; note: nearly all actives have a fitted effect of over 55% in size
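Cells were dispensed at 400 per well, compounds added by pin tool, plates incubated ≥48 hr at 37 °C, then CellTiter-Glo added for 30 min at room temperature before luminescence reading. Line: DT40 Tdp1-/- complemented with hTDP1; camptothecin omitted.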
IL-1B inflam inh: blocks inflammasome-driven IL-1 beta release; 4.7% of 360,000 active; activity change, % at 57.5 µM; THP-1 LPS/ATP IL-1B secretion, AlphaLISA, 16 h; stronger effect = lower value; in the data active = activity change below about -50%; inconclusive = mostly about -30% to -49%
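Secreted IL-1B measured by AlphaLISA bead assay after 16 h compound exposure of THP-1 cells; compounds (final up to 57.5 uM) added 1 h before LPS (250 ng/mL) and ATP (1.25 mM) stimulation; lower signal means less secretion.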
DT40 TDP1 CPT: growth inhibition of DT40 Tdp1-/-;hTDP1 cells with camptothecin (screen for TDP1 inhibitors); Potency, µM (doses to about 46.2 µM), usual class: inhibitors; AID 686979; 12% of 420,000 active; chicken DT40 Tdp1-/-;hTDP1 cells + 20 nM CPT, ATP luminescence, 48 h; note: nearly all actives have a fitted effect of over 55% in size
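Chicken DT40 Tdp1-/- cells stably complemented with human TDP1 were seeded at 400 cells/well in medium containing 20 nM camptothecin, exposed to pin-transferred compounds, and grown at 37 °C for at least 48 hr. Viability was read as ATP luminescence.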
RORgamma inh: inhibitors of mouse ROR gamma transcriptional activity; Drosophila S2 Gal4-RORgamma UAS-luciferase reporter, 20 h; AID 2551; Potency, µM (titrated, usually from 53.6 µM), usual class: inhibitors; P51450; 5.4% of 310,000 active; note: nearly all actives have a fitted effect of over 60% in size
Target sequence (P51450 whole entry, looked up, the tested form may be a part): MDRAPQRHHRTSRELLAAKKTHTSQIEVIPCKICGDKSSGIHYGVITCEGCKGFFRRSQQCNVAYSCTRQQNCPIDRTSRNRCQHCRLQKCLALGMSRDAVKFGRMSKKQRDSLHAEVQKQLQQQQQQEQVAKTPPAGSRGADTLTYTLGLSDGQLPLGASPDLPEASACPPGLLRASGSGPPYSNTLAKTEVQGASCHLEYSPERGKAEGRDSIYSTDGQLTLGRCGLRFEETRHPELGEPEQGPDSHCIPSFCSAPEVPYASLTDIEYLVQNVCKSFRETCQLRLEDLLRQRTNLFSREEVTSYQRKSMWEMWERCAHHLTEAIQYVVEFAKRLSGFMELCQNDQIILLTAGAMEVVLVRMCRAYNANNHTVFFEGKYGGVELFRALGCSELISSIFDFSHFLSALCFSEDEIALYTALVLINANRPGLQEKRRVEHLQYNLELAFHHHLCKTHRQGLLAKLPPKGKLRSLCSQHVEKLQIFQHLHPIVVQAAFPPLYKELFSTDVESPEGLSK
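Schneider cells (Drosophila), stable Gal4 DBD–ROR gamma + UAS-luc; 1 hr cmpd preincubation; Cu2+ induction 700 uM final; 20 hr ambient; luminescence.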
A number is an active result; – = inactive; ? = inconclusive; · = no result shown; [ ] = remark or other dose. Unless noted, calls come from the whole dose curve; as a rule, active = well fitted curve in the direction sought with a large enough effect; inconclusive = small, poorly fitted or top-dose-only effect, or another doubt; inactive = no such curve, though single readings can be large; an effect the other way counts as inactive or inconclusive.

SMILES	Gal4-VP16 FLuc	LDHA inh	TDP1 cell noCPT	IL-1B inflam inh	DT40 TDP1 CPT	RORgamma inh
CCCCCCCCCCCC[n+]1ccc2ccccc2c1	5µM	·	0.34µM	·	0.53µM	?
CCOc1ccccc1C(=O)N1CC(=O)Nc2ccc(Cl)cc2C1c1ccccc1 (stereo unspecified)	·	–	?	·	21µM	·
O=C(N/N=C\c1cc(Br)ccc1O)c1ccc(S(=O)(=O)N2CCCCC2)cc1	3.98µM	–	2.91µM	–	4.11µM	3.55µM
COc1ccc(C)cc1C(C)NC(=O)Cc1c[nH]c2ccccc12 (stereo unspecified)	·	–	·	·	·	·
Cc1ccc(NC(=O)CSc2nnc(CC3CCS(=O)(=O)C3)n2C)cc1 (stereo unspecified)	·	–	·	·	·	·
COc1ccc(-c2nc3c(s2)CN(C(C(=O)O)c2c[nH]c4cc(F)ccc24)CC3)cc1 (stereo unspecified)	·	–	·	·	·	·
COc1cc(-c2csc(NC3CCCCC3)n2)cc(OC)c1OC	?	–	?	-80	?	–
CCOC(=O)Cc1csc(NC(=O)Nc2ccc(Cl)cc2)n1	–	–	16µM	–	21µM	–
O=C(c1ccc2c(Cl)c3c(nc2c1)CCCC3)N1CCN(c2ccccc2)CC1	·	–	–	·	–	·
COc1ccc(/C=C(\C#N)c2nc3ccccc3c(=O)[nH]2)cc1OC	·	–	18µM	·	?	·
Cc1c(NC(=S)N/N=C/c2cc([N+](=O)[O-])ccc2O)c(=O)n(-c2ccccc2)n1C	?	–	?	–	–	?
CCC(C(=O)NC(C)(C)CC)c1ccccc1 (stereo unspecified)	·	–	·	·	·	·
Cc1ccc(SCc2nc(-c3ccc(C(=O)Nc4cc(C)ccc4C)cc3)oc2C)cc1	·	–	8.2µM	·	8.2µM	·
C=CCn1c(-c2cccnc2Cl)nc2cc(Cl)c(Cl)cc21	–	–	?	–	18µM	–
OC[C@@H]1CN(Cc2ccc(F)cc2)C[C@H](n2cnc3c(N4CCN(c5ccccc5)CC4)ncnc32)O1	·	–	10µM	–	18µM	·
CC1CCCN(C2CCN(Cc3cccc(Cl)c3)CC2)C1 (stereo unspecified)	·	–	·	·	·	·
Cc1ccc(C)c(N2CC(C(=O)OCC(=O)c3ccc(Br)cc3)CC2=O)c1 (stereo unspecified)	·	–	·	·	·	·
NC(=S)NCCc1ccccc1	·	–	·	·	·	·
COc1ccc(S(=O)(=O)n2nc(-c3ccco3)nc2NCc2ccc(C(C)C)cc2)cc1	·	–	23.1µM	·	18.4µM	·
CCc1ccccc1NC(=S)N(CCN(C)C)Cc1cccs1	–[10 µM]	–	–	–	–	11.2µM
S=C(NCc1ccccn1)Nc1cccc(Cl)c1	13µM	–	?	–	?	6.3µM
COc1ccc(C2CC(=O)Nc3nc(N)sc32)cc1OCc1ccccc1Cl (stereo unspecified)	·	–	·	·	·	·
CCOc1ccc(S(=O)(=O)NCc2ccccn2)c(C)c1C	–	–	–	–	23µM	–
O=C(/C=C/c1ccc(SC(F)(F)F)cc1)c1ccc(O)c(CCCl)c1	·	–	·	·	·	·
CC(=O)N1CCC(C(=O)NCCc2ccccc2C(F)(F)F)CC1	·	–	·	·	·	·
SMILES	Gal4-VP16 FLuc	LDHA inh	TDP1 cell noCPT	IL-1B inflam inh	DT40 TDP1 CPT	RORgamma inh
CSc1cccc(NC(=S)N(CCN(C)C)C(C)c2ccncc2)c1 (stereo unspecified)	–	–	?	?	?	?
COc1ccccc1NC(=O)c1cc2c(C)nn(-c3ccccc3)c2s1	·	–	23µM	·	?	·
COC(=O)C1=C(N)OC2=C(C(=O)CC(C)(C)C2)C1c1ccc(Cl)cc1Cl (stereo unspecified)	·	–	·	·	·	·
O=C(C1CCC1)N(C1CCCCC1)C1CCCCC1	·	–	·	·	·	·
CCc1ccn2cc(-c3ccc4c(c3)OCO4)nc2c1	4.5µM	–	?	–	–	1.1µM
O=C(COCc1cc(-c2cccs2)on1)NCCN1CCCCCC1	·	–	·	·	·	·
Cc1ccc(C(=O)NC(=S)N2CCN(C)CC2)cc1Br	·	–	?	–	?	·
COc1ccc(CNC(=O)c2cccc(C)c2C)cc1C(=O)O	·	–	·	·	·	·
O=C(O)/C=C/C(=O)Nc1ccccc1-c1ccccc1	–	–	10µM	–	8.2µM	–
COCCCNC(=O)Cn1ccc2c(Cl)cccc21	·	–	·	·	·	·
O=C1C=C(c2ccc(-c3ccccc3)c(F)c2)C[C@@H](c2ccc(Cl)cc2)C1	·	–	?	–	21µM	·
C=CCNCc1ccc(C(=O)NCCCCCCC)cc1[N+](=O)[O-]	·	–	18.4µM	–	?	·
COc1ccc(CN(C)c2nn3c(=O)cc(C)nc3s2)cc1OC	·	–	·	·	·	·
O=[N+]([O-])c1ccc(CNc2cccc(Cl)c2)s1	–	–	?	-95	?	–
COc1ccc(OC)c(C(C(=O)NCc2ccco2)N(C(=O)Cn2nnc3ccccc32)C(C)C)c1 (stereo unspecified)	–	–	–	–	–	–
O=C(Nc1ccc2[nH]c(=S)sc2c1)c1ccccc1	–	–	–	–	–	–
CCN1CCN(c2ccccc2NC(=O)CCc2nc(-c3ccsc3)no2)CC1	·	–	·	·	·	·
Cc1cc(C)cc(Nc2ccc([N+](=O)[O-])nc2[N+](=O)[O-])c1	–	–	–	–	–	–
CSc1ccc(/C=[N+](/[O-])c2ccccc2)cc1	·	–	·	·	·	·
COC(=O)[C@@]12C[C@@H](CC(=O)N3CCOCC3)C(=O)N(Cc3ccccc3)C1=CCC(C)(C)C2	·	–	?	–	–	·
O=[N+]([O-])c1nn(-c2ccc(Cl)cc2)n(O)c1=NCc1ccccc1Cl	–	–	?	–	–	–
CCCCCCSc1cccc(-c2nc3ccccn3c2NCc2ccccc2)c1	·	–	16µM	–	16µM	·
COc1ccc(CNC(c2ccccc2)c2ccc(Cl)cc2)cc1 (stereo unspecified)	–	–	16µM	–	?	–
CCn1c(NC(=S)Nc2ccccc2)nc2ccccc21	2.8µM	–	4.6µM	–	5.2µM	4.5µM
Cc1cc(C=O)c(C)n1-c1ccc(NC2CCCC2)c([N+](=O)[O-])c1	–	–	18µM	-82	?	–

Screening results: PubChem BioAssay, National Center for Advancing Translational Sciences (NCATS)
